Test results published in PubChem BioAssay AID1159580 (chemical genetic matrix, 2015).
Values joined by “and” are separate entries in the source; they are usually repeats but may differ in a detail not shown here. Equal entries are not always repeated. The campaign covered roughly 5,500 compounds. About 2,000 (36%) were called active. Inconclusive results (about 18%) are left out. Rule as the data show it: active = normalized growth mostly below about 0.91 (no sharp cut-off); inconclusive = no clear call, values can overlap the other calls; inactive = mostly above about 0.92. This is one part of the list.

Assay: chemical genetic growth profiling, strain panel (AID 1159580);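 also: tested at 20 µM; growth read once vehicle control cultures reached saturation at 30 °C; 1 = growth at the plate median or of vehicle wells; lower values mean less growth of the strain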
Settings: growth OD

Measured: normalized growth

CN(C)CCCN1c2ccccc2Sc2ccccc21
inactive: S. cerevisiae deletion strains, locus YJR075W, strain HOC1, hits give low values 0.995 and 1 | S. cerevisiae deletion strains, locus YKL009W, strain mrt4, hits give low values 1.02 | S. cerevisiae deletion strains, locus YKL068W, hits give low values 1.01 | S. cerevisiae deletion strains, locus YKL085W, strain MDH1 (second series), hits give low values 1 | S. cerevisiae deletion strains, locus YKL085W, strain MDH1, hits give low values 1 | S. cerevisiae deletion strains, locus YKL160W, strain elf1, hits give low values 1.04 | S. cerevisiae deletion strains, locus YKL190W, strain CNB1, hits give low values 1 | S. cerevisiae deletion strains, locus YKR001C, strain vps1, hits give low values 1.02 | S. cerevisiae deletion strains, locus YKR026C, strain gcn3, hits give low values 0.989 | S. cerevisiae deletion strains, locus YKR091W, strain srl3, hits give low values 0.984 | S. cerevisiae deletion strains, locus YLL001W, strain dnm1, hits give low values 0.978 | S. cerevisiae deletion strains, locus YLL026W, hits give low values 0.98 | S. cerevisiae deletion strains, locus YLL041C, strain sdh2, hits give low values 0.99 | S. cerevisiae deletion strains, locus YLR027C, strain aat2, hits give low values 0.999 | S. cerevisiae deletion strains, locus YLR039C, strain RIC1, hits give low values 1.19 | S. cerevisiae deletion strains, locus YLR058C, strain SHM2, hits give low values 1 | S. cerevisiae deletion strains, locus YLR102C, strain apc9, hits give low values 1.01 | S. cerevisiae deletion strains, locus YLR113W, strain HOG1, hits give low values 1.01 | S. cerevisiae deletion strains, locus YLR221C, strain rsa3, hits give low values 0.992 | S. cerevisiae deletion strains, locus YLR258W, strain gsy2, hits give low values 0.983 | S. cerevisiae deletion strains, locus YLR262C, strain YPT6 (second series), hits give low values 1.01 | S. cerevisiae deletion strains, locus YLR262C, strain YPT6, hits give low values 1.23 | S. cerevisiae deletion strains, locus YLR268W, strain sec22, hits give low values 1.01 | S. cerevisiae deletion strains, locus YLR320W, strain mms22, hits give low values 0.996 | S. cerevisiae deletion strains, locus YLR330W, strain CHS5, hits give low values 1.01 | S. cerevisiae deletion strains, locus YLR342W, strain FKS1 (second series), hits give low values 0.99 | S. cerevisiae deletion strains, locus YLR342W, strain FKS1, hits give low values 0.977 | S. cerevisiae deletion strains, locus YLR357W, strain rsc2, hits give low values 0.989 | S. cerevisiae deletion strains, locus YLR370C, strain arc18, hits give low values 1 | S. cerevisiae deletion strains, locus YLR371W, strain rom2, hits give low values 1.01 | S. cerevisiae deletion strains, locus YLR384C, strain iki3, hits give low values 0.997 | S. cerevisiae deletion strains, locus YLR418C, strain cdc73, hits give low values 0.988 | S. cerevisiae deletion strains, locus YML016C, strain PPZ1, hits give low values 1.01 | S. cerevisiae deletion strains, locus YML032C, strain rad52, hits give low values 1.01 | S. cerevisiae deletion strains, locus YML120C, strain ndi1, hits give low values 0.99 | S. cerevisiae deletion strains, locus YML124C, strain tub3, hits give low values 1.01 | S. cerevisiae deletion strains, locus YMR058W, strain fet3, hits give low values 0.982 | S. cerevisiae deletion strains, locus YMR078C, strain ctf18, hits give low values 1.01 | S. cerevisiae deletion strains, locus YMR125W, strain sto1, hits give low values 0.947 | S. cerevisiae deletion strains, locus YMR129W, hits give low values 1 | S. cerevisiae deletion strains, locus YMR205C, strain PFK2, hits give low values 1 | S. cerevisiae deletion strains, locus YMR223W, strain ubp8, hits give low values 0.999 | S. cerevisiae deletion strains, locus YMR231W, strain pep5, hits give low values 0.986 | S. cerevisiae deletion strains, locus YMR263W, strain SAP30, hits give low values 0.999 and 0.981 | S. cerevisiae deletion strains, locus YMR307W, strain GAS1, hits give low values 1.03 and 1.02 | S. cerevisiae deletion strains, locus YNL067W, strain RPL9B, hits give low values 0.988 | S. cerevisiae deletion strains, locus YNL071W, strain lat1, hits give low values 0.996 | S. cerevisiae deletion strains, locus YNL128W, strain TEP1, hits give low values 1.01 and 0.994 | S. cerevisiae deletion strains, locus YNL153C, strain GIM3, hits give low values 1.09 | S. cerevisiae deletion strains, locus YNL175C, strain NOP13, hits give low values 0.983 | S. cerevisiae deletion strains, locus YNL183C, strain NPR1, hits give low values 0.965 | S. cerevisiae deletion strains, locus YNL209W, strain ssb2, hits give low values 0.971 | S. cerevisiae deletion strains, locus YNL224C, strain SQS1, hits give low values 1.01 | S. cerevisiae deletion strains, locus YNL233W, strain BNI4, hits give low values 1.01 | S. cerevisiae deletion strains, locus YNL248C, strain rpa49, hits give low values 0.976 | S. cerevisiae deletion strains, locus YNL250W, strain rad50, hits give low values 1.01 | S. cerevisiae deletion strains, locus YNL271C, strain bni1, hits give low values 1.01 | S. cerevisiae deletion strains, locus YNL298W, strain CLA4, hits give low values 1 | S. cerevisiae deletion strains, locus YNL307C, strain MCK1, hits give low values 1.02 | S. cerevisiae deletion strains, locus YNL322C, strain KRE1 (second series), hits give low values 1.01 | S. cerevisiae deletion strains, locus YNL322C, strain KRE1, hits give low values 1 and 0.958 | S. cerevisiae deletion strains, locus YNR049C, strain mso1, hits give low values 0.996 | S. cerevisiae deletion strains, locus YNR052C, strain pop2, hits give low values 1.01 | S. cerevisiae deletion strains, locus YOL006C, strain TOP1, hits give low values 0.983 | S. cerevisiae deletion strains, locus YOL012C, strain htz1 0.964 | S. cerevisiae deletion strains, locus YOL147C, strain pex11, hits give low values 1.01 | S. cerevisiae deletion strains, locus YOR001W, strain rrp6, hits give low values 0.96 | S. cerevisiae deletion strains, locus YOR061W, strain CKA2, hits give low values 1.01 | S. cerevisiae deletion strains, locus YOR069W, strain VPS5, hits give low values 0.995 | S. cerevisiae deletion strains, locus YOR070C, strain gyp1, hits give low values 0.986 | S. cerevisiae deletion strains, locus YOR080W, strain dia2, hits give low values 1.01 | S. cerevisiae deletion strains, locus YOR083W, strain WHI5 (second series), hits give low values 0.98 | S. cerevisiae deletion strains, locus YOR083W, strain WHI5, hits give low values 0.971 | S. cerevisiae deletion strains, locus YOR106W, strain vam3, hits give low values 0.968 | S. cerevisiae deletion strains, locus YOR136W, strain idh2, hits give low values 1.02 | S. cerevisiae deletion strains, locus YOR144C, strain elg1, hits give low values 1.01 | S. cerevisiae deletion strains, locus YOR184W, strain ser1, hits give low values 1.08 | S. cerevisiae deletion strains, locus YOR231W, strain MKK1, hits give low values 0.986 | S. cerevisiae deletion strains, locus YOR265W, strain rbl2, hits give low values 1 | S. cerevisiae deletion strains, locus YOR270C, strain vph1, hits give low values 0.898 | S. cerevisiae deletion strains, locus YOR290C, strain snf2, hits give low values 1.01 | S. cerevisiae deletion strains, locus YOR316C, strain cot1, hits give low values 1.02 | S. cerevisiae deletion strains, locus YPL051W, strain arl3, hits give low values 1 | S. cerevisiae deletion strains, locus YPL055C, strain LGE1, hits give low values 1.01 | S. cerevisiae deletion strains, locus YPL078C, strain atp4, hits give low values 1.01 | S. cerevisiae deletion strains, locus YPL106C, strain sse1, hits give low values 0.999 | S. cerevisiae deletion strains, locus YPL240C, strain hsp82, hits give low values 0.985 | S. cerevisiae deletion strains, locus YPL241C, strain CIN2, hits give low values 0.999 | S. cerevisiae deletion strains, locus YPL256C, strain CLN2, hits give low values 1.01 | S. cerevisiae deletion strains, locus YPR119W, strain clb2, hits give low values 1 | S. cerevisiae deletion strains, locus YPR141C, strain kar3, hits give low values 1.01 | S. cerevisiae deletion strains, locus YPR163C, strain tif3, hits give low values 1.01 | S. cerevisiae deletion strains, locus YPR167C, strain met16, hits give low values 1.01 | S. cerevisiae deletion strains, strain wtn01, hits give low values 1.02 | S. cerevisiae strains, strain wild type, hits give low values 0.992
